# Source: PubChem BioAssay (National Center for Advancing Translational Sciences (NCATS))
# This is a sample that favours compounds with a hit; in the whole collection about 0.9% have one here.
# APEX1 inh: inhibitors of human APE1 endonuclease; recombinant APE1, TAMRA/BHQ-2 abasic DNA cleavage fluorescence; Potency, µM (highest dose often 65.8 µM), inactives show at the highest dose activity change, negative = inhibition, actives largely listed as inhibitors; 350,000 tested, 0.35% active; AID 2517;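 also: plate controls were vehicle for no effect and reference inhibitor for full effect; nearly all actives have a fitted effect of over 55% in size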
# Target sequence (P27695 whole entry, looked up): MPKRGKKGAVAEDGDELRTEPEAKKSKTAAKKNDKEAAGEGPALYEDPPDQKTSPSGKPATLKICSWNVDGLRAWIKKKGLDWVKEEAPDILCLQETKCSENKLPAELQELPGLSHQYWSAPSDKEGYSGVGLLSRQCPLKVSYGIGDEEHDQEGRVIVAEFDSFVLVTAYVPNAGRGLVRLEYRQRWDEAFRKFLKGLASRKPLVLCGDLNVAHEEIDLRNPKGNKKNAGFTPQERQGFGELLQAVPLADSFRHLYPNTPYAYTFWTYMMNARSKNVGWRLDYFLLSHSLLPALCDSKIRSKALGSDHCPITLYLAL
#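 0.75 nM APE1 + cpd, 15 min RT; start w/ 50 nM TAMRA/BHQ-2 THF-abasic dsDNA; kinetic fluor 525/598 nm ×3 reads @60 s; Δ(read3−read1); normalized to DMSO and NSC13755 control wells.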
# RECQ1 inh: blocks DNA unwinding by human RECQ1 | RECQ1 DNA unwinding, red fluorescence kinetic read | Potency, µM (doses to about 57.3 µM), for the others: at the top dose activity, negative = inhibition, actives largely listed as inhibitors | 240,000 tested, 0.54% active | P46063;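 also: plate controls were vehicle for no effect and no enzyme for full effect; nearly all actives have a fitted effect of over 30% in size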
#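 50 nM RECQ1T1 preincubated 15 min with compound in Tris pH 8.0 buffer with MgCl2, DTT, Tween-20 and 2.5 ug/ml poly(dI-dC); started with 200 nM TAMRA/BHQ-2 forked duplex and 2 mM ATP. Unwinding read as fluorescence (525/598 nm), two reads 2 h apart.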
# RGS12 GoLoco inh: blocks human Gai1 binding to RGS12 GoLoco peptide, red readout. Gai1:RGS12 GoLoco peptide FP, rhodamine, 10 min. Potency, µM (highest dose often 61.6 µM), inactives show top-dose activity, negative = inhibition, most hits filed as inhibitors. 230,000 tested, 0.44% active. AID 880; active = well fitted inhibition curve with a large enough effect, not every such curve was filed as active; inactive = no such curve, though single readings can be large or run the other way; also: nearly all actives have a fitted effect of over 30% in size
# Target sequence (P63096 whole entry, looked up): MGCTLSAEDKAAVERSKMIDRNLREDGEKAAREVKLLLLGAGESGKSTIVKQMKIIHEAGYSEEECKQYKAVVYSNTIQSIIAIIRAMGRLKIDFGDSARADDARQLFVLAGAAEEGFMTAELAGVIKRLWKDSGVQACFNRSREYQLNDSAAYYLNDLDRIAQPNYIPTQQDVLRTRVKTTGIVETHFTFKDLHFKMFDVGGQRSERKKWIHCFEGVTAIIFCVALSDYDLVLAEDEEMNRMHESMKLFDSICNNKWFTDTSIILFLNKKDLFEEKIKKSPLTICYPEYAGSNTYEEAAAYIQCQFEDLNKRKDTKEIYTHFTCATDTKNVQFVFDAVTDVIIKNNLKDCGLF
# BLM helicase inh: inhibitors of human Bloom syndrome helicase BLM; P54132; recombinant BLM DNA unwinding, fluorescence dequenching; Potency, µM (doses to about 56.1 µM), for inactives: at the highest dose activity change, negative = inhibition, actives largely listed as inhibitors; 350,000 tested, 0.2% active; AID 2528;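 also: plate controls were vehicle for no effect and no enzyme for full effect; nearly all actives have a fitted effect of over 35% in size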
# TRb SRC2 PPI: inhibitors of human thyroid hormone receptor beta-SRC2 interaction; TRbeta-SRC2 peptide binding, fluorescence polarization; receptor liganded with 1 µM T3; Potency, µM (top dose mostly 106 µM), inactives show top-dose activity change, negative = inhibition, hits mostly inhibitors; 280,000 tested, 0.065% active; AID 1469;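 also: plate controls were bound peptide for no effect and peptide without receptor for full effect; nearly all actives have a fitted effect of over 50% in size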
#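 Fluorescence polarization of 20 nM Texas Red SRC2 peptide (20-aa NR interaction domain) bound to 0.6 uM human TRb ligand-binding domain, with 1 uM T3, after 5 hr at ambient temperature; inhibition seen as decreased polarization.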
# TexasRed fluor: counter-screen for TRb-SRC2 inhibitors: fluorescence interference | 280,000 tested, 0.29% active | TRb/SRC2 Texas Red total fluorescence interference | Potency, µM (doses to about 106 µM), for the others: at the highest dose fluorescence change, negative = quenching | AID 1479; active = well fitted curve in either direction with a large enough effect; inconclusive = small, poorly fitted or top-dose-only effect
#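 Human TRβ ligand-binding domain (0.6 uM) and Texas Red SRC2 peptide (20 nM) in Tris buffer with 1 uM T3 and 5% DMSO were incubated with pinned compound for 5 hr at ambient temperature. Total fluorescence was computed as S + 2P (555/632 nm).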
# * hit, by the source's call; i = inactive; ? = inconclusive; / = no result given; ! = not active in a repeat; [ ] = dose if it differs, or a comment. Unless noted, calls follow the shape of the dose curve; as a rule, active = well fitted curve in the direction sought with a large enough effect; inconclusive = small, poorly fitted or top-dose-only effect, or another doubt; inactive = no such curve, though single readings can be large; an effect the other way counts as inactive or inconclusive. Unless noted, % is scaled to controls: 0 for no effect and ±100 for the full control effect; potency is read from the fitted curve at half-maximal effect.
SMILES,APEX1 inh,RECQ1 inh,RGS12 GoLoco inh,BLM helicase inh,TRb SRC2 PPI,TexasRed fluor
Cc1cccc(-c2nc(CN3CCCC(C(=O)N4CCN(c5cc(Cl)ccc5C)CC4)C3)c(C)o2)c1 (stereo unspecified),/,/,/,-9%,-9%,-1%
CC(c1ccccc1)C1OCC(C[N+]2(C)CCCCC2)O1 (stereo unspecified),?,i,10µM*,-6%,-5%,0%
Cc1cc2c(n1-c1ccc(C(=O)O)cc1)CCCCC2,6µM*,/,/,-1%,/,/
O=C(COC(=O)C1CC(O)CN1S(=O)(=O)c1ccc(Cl)cc1)c1ccccc1Cl (stereo unspecified),-1%,-15%,1%,-1%,-3%,1%
Cc1ccc(-c2nc(N)s[n+]2-c2ccccc2)cc1,2%,-1%,3.5µM*,-4%,2%[53 µM],-1%[53 µM]
Oc1cc2c(cc1O)[C@@H](c1ccccc1)CNCC2,20%,-14%,13µM*,-8%,2%,0%
CC(C)N(Cc1ccccc1)C(=O)c1nc(-c2ccc(Cl)cc2)n2c1CCCCC2,/,/,/,-2%,-12%,14µM*[quencher]
OC(CNC1CCCC1)COc1c(F)cc(Br)cc1F (stereo unspecified),8%,-5%,8%,1%,-13%,-2%
O=c1cnc2cnc(N3CCNCC3)nc2n1Cc1ccc(F)cc1,5%,1%,8.9µM*,3%,/,/
COc1ccc(C(=O)C2C3C4COC(O4)C(=O)C3C3C=Cc4ccccc4N32)c(OC)c1 (stereo unspecified),3%,?,95%,-15%,7.1µM*,22µM*[fluorescent]
CCCCn1c(NC(=O)c2ccccc2Cl)c(C#N)c2nc3ccccc3nc21,?,?,5%,?,?,-9%
O=S(=O)(O)c1ccc(N=Nc2c(O)ccc3cc(S(=O)(=O)O)ccc23)cc1,/,/,/,/,17%[201 µM],?
CC(=O)N1Cc2cc([N+](=O)[O-])ccc2Oc2ccccc21,-6%,i,6%,2%,-2%,1%
CCc1ccc(Oc2c(C(F)(F)F)oc3c(CN4CCN(C)CC4)c(O)ccc3c2=O)cc1,/,/,/,2%,-5%,3%
O=C(CN1C(=O)S/C(=C/c2cccs2)C1=O)N1CCCC1,9%,/,/,/,/,/
CC1CCC2C(=O)OC(CN=[N+]=[N-])CN2C1c1ccc(Br)cc1 (stereo unspecified),13%[12.4 µM],-9%[11.5 µM],/,-1%[12.4 µM],0%[11.2 µM],-1%[11.2 µM]
CCOc1ccccc1CNC(=O)CCn1ccc2cc(S(=O)(=O)N3CCC(C)CC3)ccc21,/,/,/,-8%,1%,0%
CCOC(=O)C1CCCN(C(=O)c2cc(-c3ccco3)nc3ccccc23)C1 (stereo unspecified),8.4µM*,/,/,/,/,/
CCOC(=O)c1cc(-c2ccco2)nn1-c1ccc(C)cc1,-2%,-8%,20%,-8%,-3%,1%
Cc1ccc(C(=O)[C@@H]2[C@H]3C4COC(O4)C(=O)[C@@H]3[C@H]3C=Cc4ccccc4N32)cc1 (stereo partly specified),-7%,-8%,4%,-12%,-5%,1%
COC1[C@@H](O[C@@H]2O[C@H](C)[C@@H](O[C@H]3C[C@@](C)(O)[C@H](OC(=O)CC(C)C)[C@H](C)O3)[C@H](N(C)C)[C@H]2O)[C@@H](CC=O)C[C@@H](C)[C@@H](O)/C=C/C=C/C[C@@H](C)OC(=O)C[C@H]1OC(C)=O (stereo partly specified),-2%[21 µM],/,/,/,/,/
CC(=O)Nc1c(C(=O)Nc2cccc(C)c2)nnn1-c1ccc(C)cc1,/,/,/,-11%,-3%,5%
CC(=O)Nc1ccc(/C(C)=N/Nc2nc(Nc3ccccc3)nc(N3CCOCC3)n2)cc1,0%,-2%,5%,-2%,0%,-1%
C=CCn1c(N)c(C(=O)NCC2CCCO2)c2nc3ccccc3nc21 (stereo unspecified),-2%,-8%,/,5.6µM*,0%,-2%
CCCN1C(=O)C2(c3ccccc31)c1c(oc3ccc(F)cc3c1=O)C(=O)N2CCCOC(C)C (stereo unspecified),/,/,/,4%,?,3.5µM*[quencher]
SMILES,APEX1 inh,RECQ1 inh,RGS12 GoLoco inh,BLM helicase inh,TRb SRC2 PPI,TexasRed fluor
CC1=CC(C)C2COC(c3ccc[n+](C)c3)C1C2C (stereo unspecified),2%,-2%,28µM*,-7%,6%,1%
COc1ccc(Cn2c3nc4ccccc4nc3c3c(=O)n(Cc4ccco4)c(C)nc32)cc1,?,3.5µM*,45%,?,14%,-3%
COc1cc(C2N=C(N)Nc3nc4ccccc4n32)ccc1OCCC(C)C (stereo unspecified),/,/,/,-7%,-8%,-24%
C=CCOC(=O)CC(C)C,/,/,/,/,-2%[201 µM],-4%[201 µM]
O=C(CSc1nnc(-c2cccc([S+](=O)([O-])N3CCCC3)c2)n1-c1ccccc1)Nc1ccc2c(c1)OCCO2,17%,/,/,/,/,/
C=CC1=C(C)C2=CC3=NC(=C(CC(=O)[O-])C4=NC(=C(C)C4=C([O-])[O-])C=c4[n-]c(c(C)c4CC)=CC1=N2)C(CCC(=O)[O-])C3C.[Cu+2].[Na+].[Na+].[Na+] (stereo unspecified),0.4µM*,/,/,/,/,/
COc1cc(N)ccc1C(=O)O,6%,i,2%,5%,-9%,1%
COc1cc(/C=C2/SC(=S)N(CC3CCCO3)C2=O)ccc1O (stereo unspecified),?,32µM*,248%,-19%,28%,14%
CCCN(C(=O)Cn1cnc2onc(-c3ccc(F)cc3)c2c1=O)c1cccc(Cl)c1,/,/,/,-7%,-16%,178µM*[quencher]
O=C1C2C3C=CC(C3)C2C(=O)N1CNc1ccc(O)cc1 (stereo unspecified),?,?,-34%,25µM*,25µM*,-1%
CC(C)(C)OC(=O)N1CCC(c2c(C(=O)NCCN3CCOCC3)cnn2-c2ccccc2)CC1,/,/,/,3%,2%,1%
N#C/C(=C\c1ccc(Cl)cc1)c1nc(-c2cc3c(ccc4ccccc43)oc2=O)cs1,/,/,/,-1%,-3%,-11%
CCn1c(C)nc2cc(C(=O)N/N=C/c3ccc(O)c(O)c3O)ccc21,-9%,10%,2%,6.3µM*,-6%,?
CCn1cc2nc(SCc3cccc(OC)c3)n(Cc3ccc(Cl)cc3)c(=O)c2n1,/,/,/,-7%,-19%[53 µM],0.032µM*[quencher]
COc1ccc(-c2cc([C@H](O)C3CCCCN3)c3ccccc3n2)cc1 (stereo partly specified),/,/,7%[14.2 µM],/,/,/
O=C(CCCCCCCC(=O)NNC(=O)Nc1ccccc1)NNC(=O)Nc1ccccc1,5%,-2%,170%,28µM*,10%,0%
NC(=O)c1cc(N)ccc1N1CCCC1,-4%,-6%,-4%,-6%,40µM*,45µM*[fluorescent]
COc1ccccc1NC(=O)c1sc2ncn(Cc3cccc4ccccc34)c(=O)c2c1C,4%,0%,39%,-19%,?,0.89µM*[quencher]
O=C1C=C(O)c2c(O)cccc2C1=O,?,?,-1%,-2%,-4%,-11%
